These entries were drawn from the full list.
aSyn 5UTR act – Activators via SNCA 5'UTR binding, MLPCN | alpha-synuclein 5'UTR reporter, activators screen | activity score, % (tested at 7.5 µM), hits read low | actives 7.1% (n = 300,000) | AID 1814; in the data active = activity score below about -60%
* hit, by the source's call.

SMILES | aSyn 5UTR act
CC1(C)Cc2nc3sc(C(=O)NCCCO)c(N)c3cc2CS1 | -92*
O=C(COc1ccccc1Cl)Nc1cccnc1 | -128*
Nc1ccc2nc(-c3cc(Cl)c(N)c(Cl)c3)[nH]c2c1 | -279*
NC(=O)c1c(NC(=O)c2ccccc2)sc2c1CCc1ccccc1-2 | -211*
NCCCn1c(C(=O)c2ccc(Cl)cc2)c2ccc([N+](=O)[O-])cc2[n+]1[O-] | 60
CSc1ccccc1NC(=O)c1cnc2scc(C)n2c1=O | -108*
O=C(Nc1ccc(Cl)c(C(F)(F)F)c1)C(=O)N1CCCCC1 | -67*
COc1cccc(Nc2nc(-c3sc(N)nc3C)cs2)c1 | -112*
Cc1cc(N2CCOCC2)nc2ccc(NC(=O)CCC(=O)N3CCC(C)CC3)cc12 | -105*
CC1CCc2sc(C(=O)Nc3ccc(C(N)=O)cc3)cc2C1 (stereo unspecified) | -119*
O=C(N/N=C\c1cc2c(cc1Cl)OCO2)c1cccs1 | -67*
CCOC(=O)c1sc(=NC(=O)c2cccc(OC)c2)n(C)c1C | -183*
COc1ccc(-c2coc3cc(O)ccc3c2=O)cc1OC | -66*
COc1ccc(NC(=O)CSc2ccccn2)c([N+](=O)[O-])c1 | -72*
CC1CCCC(C)N1/N=C/C=C/c1ccccc1[N+](=O)[O-] (stereo unspecified) | -133*
c1ccc(COc2ccc(OCCCCN3CCCCC3)cc2)cc1 | -82*
CC1=CCC(/C=N\Nc2nnc3c(n2)[nH]c2ccccc23)CC1 (stereo unspecified) | -65*
O=C(Nc1ccc(N2CCOCC2)c(Cl)c1)c1cc2ccccc2o1 | -204*
Cc1cccc(C)c1OCC(O)CN(Cc1ccccc1O)C1CCCCC1 (stereo unspecified) | 62
Cc1cc(NCCCn2ccnc2)n2nc(C)c(-c3ccccc3)c2n1 | -140*
CC1CCC(=O)N(CCSc2ccccc2)CC1 (stereo unspecified) | -116*
CC(CS(=O)(=O)c1ccccc1[N+](=O)[O-])N1CCOCC1 (stereo unspecified) | -70*
COc1ccc(/C=C(\C#N)C(=O)OC2CCOC2=O)cc1 (stereo unspecified) | -84*
Cc1nc2ccccc2nc1N/N=C/c1ccc(O)cc1 | -87*
COc1ccc(CNc2nc3ccccc3s2)cc1OC | -141*
SMILES | aSyn 5UTR act
C=CCNC(=O)c1ccc(CN(c2ccc(OCC)cc2)S(=O)(=O)c2ccc(C)cc2)cc1 | -93*
S=C(NCCc1ccc(Cl)cc1)NC1CCCCC1 | -111*
Cc1conc1NC(c1cccs1)c1ccc2cccnc2c1O (stereo unspecified) | 66
O=C(Cc1cccc2ccccc12)Nc1ccc(-c2cc3ccccc3oc2=O)cc1 | 65
CC1CCCC(C)N1CCCNC(=O)c1cc2c(s1)-c1ccccc1OC2 (stereo unspecified) | 70
COc1ccc2oc(=O)c(C(=O)Nc3cccc(C(C)=O)c3)cc2c1 | -82*
Cn1cc(Br)c(C(=O)Nc2ncc(Br)s2)n1 | -147*
O=C(Nc1ccccc1F)Nc1ccccc1Br | -106*
O=C(NC(=S)Nc1ccccc1Br)c1ccco1 | -86*
Cc1ccc(CNC(=O)NCc2ccccc2)cc1 | -63*
Cc1cccc(NC(=O)CCOc2ccccc2)c1 | -74*
CCOc1cccc2c1OC(c1cc(OC)c(OC)c(OC)c1)N1N=C(c3ccc(C)o3)CC21 (stereo unspecified) | -219*
S=C(c1ccc(-c2ccccc2Cl)o1)N1CCCCC1 | -170*
COc1ccc(-c2cn3cccnc3n2)cc1NS(=O)(=O)c1ccccc1 | -98*
c1ccc2nc3c(nc2c1)c1ccccc1n3CCN1CCOCC1 | -80*
CCC(=O)Nc1ccc2nc(C3CC3)n(Cc3ccccc3)c(=O)c2c1 | -201*
CCCc1cc(=O)[nH]c(-n2[nH]c3c(c2=O)CCCC3)n1 | 56
Cn1c(-c2cc3ccccc3oc2=O)nc2ccccc21 | -97*
CC1CCCN(c2ccc(C(=O)NCc3ccccc3)cn2)C1 (stereo unspecified) | -103*
CCC(NC(=O)c1ccccc1NC(=O)c1ccc(OC)cc1)C(=O)N1CCCC1 (stereo unspecified) | -69*
O=c1c(C=NCCCO)c(-c2ccccc2)[nH]n1-c1nc2ccccc2s1 | 60
Cc1ccc(NC(=O)/C=C/c2ccc3c(c2)OCO3)nc1 | -109*
Cc1cc(C(=O)OCc2nc3ccccc3s2)c(C)o1 | -126*
Cc1cccc2cc3c(N)c(C#N)sc3nc12 | 84
COc1cccc(N/C(C)=C/C(=O)c2ccc(Br)cc2)c1 | -172*
SMILES | aSyn 5UTR act
COc1cccc(/C=C/c2ccc3cccc(O)c3n2)c1OC | -74*
COc1ccc(C(=O)Nc2ccc(Cl)cn2)cc1Cl | -182*
CCCCOc1ccccc1NC(=O)Cn1c(-c2nonc2N)nc2ccccc21 | 124
COCCCNC(=O)CCC(=O)Nc1ccc2nc(N3CCOCC3)cc(C)c2c1 | -86*
NS(=O)(=O)c1ccc(Sc2nc3ccccc3s2)c([N+](=O)[O-])c1 | 67
NC(=O)COc1ccc2cc(-c3ccc(F)cc3)c(=O)oc2c1 | -75*
Cc1c(C(=O)Nc2cc(F)ccc2F)sc2nc3n(c(=O)c12)CCCCC3 | -118*
Cn1c(SC/C=C/c2ccccc2)nnc1-c1cnccn1 | -63*
COc1ccc(NC(=S)Nc2cc(C)ccn2)c(OC)c1 | -243*
COc1ccc(-c2nnc(NC(=O)c3ccc(S(=O)(=O)N4COCC4(C)C)cc3)o2)cc1 | 76
CCCCCOc1ccc(Br)cc1/C(C)=N/NC1=NCCN1 | 88
Cc1cc(N2CCN(C)CC2)nc2ccc(NC(=S)NCc3cccs3)cc12 | -78*
O=c1oc(Nc2cccc(F)c2)nc2ccccc12 | -64*
COc1ccc(Nc2cc(C)nc(N)n2)cc1 | -64*
N#Cc1ccccc1NC(=O)c1ccc2c(c1)OCCO2 | -94*
CCc1ccc(NC(=O)C2C3/C=C\CCCCC32)cc1 (stereo unspecified) | -165*
O=C(Nc1ccccc1Cl)c1ccn[nH]1 | -90*
C/C(=N\Nc1ccc(C)c(Cl)c1)c1cccnc1 | -105*
C/C(=N\Nc1ccccn1)c1ccc2c(c1)OCO2 | -159*
COc1ccccc1C(=O)NC(=S)N1CCCc2ccccc21 | -167*
Nc1c(-c2ccc3c(c2)OCCO3)oc2ccccc2c1=O | -145*
COc1ccc(/C=C/C(=O)c2c(O)cc(C)oc2=O)c(OC)c1 | -230*
COc1ccc2c(c1OC)C(=O)N(c1ccccn1)C2 | -122*
COc1ccc(N2C(=O)c3ccccc3NC2c2ccc(OC)c(CSc3ccccn3)c2)cc1 (stereo unspecified) | -89*
Cc1ccc(-c2ccc(/C=N/O)o2)cc1[N+](=O)[O-] | -66*
SMILES | aSyn 5UTR act
COc1ccc(NC(=O)c2ccc3c(c2)OCO3)cc1[N+](=O)[O-] | -192*
COc1ccc(-c2cc3c(=O)n(CC(=O)NCCCN4CCC(Cc5ccccc5)CC4)ncn3n2)cc1 | 96
CCOc1ccccc1CNS(=O)(=O)c1ccc(-c2cnc(C3CC3)o2)cc1 | 74
CC(C)CC(=O)Nc1ccc(C(=O)Nc2cccc(O)c2)cc1 | -151*
CC(=O)Oc1ccc([C@@H]2COc3c(ccc4c3C=CC(C)(C)O4)C2)c(OC(C)=O)c1 | -152*
O=C(COc1ccc2ccccc2c1Br)N1CCCC1 | -90*
CCOc1ccc(CC(=O)Nc2ccc(-c3ccc4nnc(C)n4n3)cc2)cc1 | -87*
COc1ccc(CCc2nnc(CCC(=O)NCc3cc(C(C)C)no3)o2)cc1 | -99*
O=C(N/N=C/c1cccs1)c1n[nH]c2c1CCCC2 | 82
CCn1c(C)csc1=NC(=O)c1ccccc1 | -112*
Cn1nnc2cc(NC(=O)Nc3cccc(Cl)c3)ccc21 | -151*
O=[N+]([O-])c1ccc2nc(-c3ccccc3)oc2c1 | -224*
Cc1cc(C)nc(-n2nc(C)c(Sc3ccc(F)cc3)c2N)n1 | -182*
CCCN1CCC(=O)N([C@H](CSc2ccc(C)cc2)c2ccccc2)CC1 | -181*

Screening data: PubChem, Broad Institute
